Laboratory results from PubChem BioAssay AID1415 (NMMLSC, 2008).
Hit rate of the full screen: of about 220,000 compounds, about 710 (0.32%) were called active. Only a selection was taken, and actives are over-represented in it overall. A number with no mark means an inactive call. No stated cut-off is given here; in the data, active means binding response below about 49% or above about 150%; inactive means in between.

biological target: Guanine nucleotide-binding protein G(o) subunit alpha (Homo sapiens) (UniProt P09471); assay: RGS4-Galphao interaction inhibitors and enhancers – biochemical, multiplexed bead flow cytometry, primary screen (AID 1415); settings: at 10 µM, actives lie on both sides;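 further: fluorescent Galphao activated with aluminum fluoride binding bead-coupled RGS4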
Sequence (P09471 whole entry, looked up): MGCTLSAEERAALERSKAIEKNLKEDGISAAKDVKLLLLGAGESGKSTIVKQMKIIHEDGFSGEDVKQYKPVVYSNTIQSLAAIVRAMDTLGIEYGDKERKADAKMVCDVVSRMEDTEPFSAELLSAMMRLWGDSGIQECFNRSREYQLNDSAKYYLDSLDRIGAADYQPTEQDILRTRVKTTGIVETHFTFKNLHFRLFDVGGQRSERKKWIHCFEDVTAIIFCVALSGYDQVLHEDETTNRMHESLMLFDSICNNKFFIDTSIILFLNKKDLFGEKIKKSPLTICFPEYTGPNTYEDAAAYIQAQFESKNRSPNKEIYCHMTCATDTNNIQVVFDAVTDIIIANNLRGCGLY

Compound	binding response (% of control)
COc1ccc(CNC(=O)C2CCC(CNc3c(N4CCOCC4)c(=O)c3=O)CC2)cc1 (configuration not stated)	106%
O=C(CSC1=NCCS1)Nc1nc(-c2ccccc2)cs1	83.7%
O=C(CN1CCN(c2ccc(Cl)cc2)CC1)N1CCCC1	104%
CCN(CC)CCOc1ccc2c(c1)C(=NNC(=O)c1ccccn1)c1cc(OCCN(CC)CC)ccc1-2	172% [activator] (active)
NC(=O)CSc1c[nH]c2ccccc12	30% (active)
CN(c1ccccc1)c1ccc(/C=c2\s/c(=C(/C#N)C(=O)C(C)(C)C)n(Cc3ccco3)c2=O)cc1	566% [activator] (active)
Cc1cc(N2CCOCC2)nc(-c2ccc(Br)cc2)n1	95.9%
Cc1nc2cc(NC(=O)NC3CC3)ccc2n1C	103%
O=C(CSc1nnc(-c2cccs2)n1Cc1ccccc1)N1CCc2ccccc2C1	99.4%
Cc1ccc(NC(=O)Nc2cccc(C(F)(F)F)c2)nc1	99.7%
Cn1ccc(NC(=O)Nc2ccc(Cl)cc2)n1	101%
N#Cc1ccc(CSc2nnc3ccccn23)cc1	101%
CCOc1cc(NC(=O)c2ccccn2)c(OCC)cc1NC(=O)c1ccc(OC)cc1	102%
COc1ccc(C)cc1S(=O)(=O)N(CC(=O)Nc1cccc([N+](=O)[O-])c1)c1ccc(C)cc1	87.7%
CC(=O)Nc1ccc(/C=N/NC(=O)c2cccs2)cc1	99.4%
CCC(C)NC(=O)Cn1nc(C(F)(F)F)c2c1CCC2 (configuration not stated)	101%
Cc1[nH]c2ccccc2c1/C=N/NC(=O)CNC(=O)c1ccc2c(c1)OCO2	111%
CCC(=O)Nc1cccc(C2=NOC3(C2)C[C@@H](C(N)=O)N(C(=O)c2cc([N+](=O)[O-])cc([N+](=O)[O-])c2C)C3)c1 (some centres not stated)	96%
COc1cc(NS(=O)(=O)c2ccc(NC(=O)c3ccc(S(=O)(=O)N4CCCCC4)cc3)cc2)ncn1	107%

Compound	binding response (% of control)
CCCNC(=S)NC1CC2CCCC(C1)N2CC(C)C (configuration not stated)	99.3%
Cc1ccc(N2C(=O)C3C(c4ccccc4)(C2=O)C3(c2ccccc2)c2ccccc2)cc1 (configuration not stated)	8.37% (active)
CSc1ccc(/C=C/C(=O)NC23CC4CC(CC(C4)C2)C3)cc1	99.9%
Cc1nnc(SCC(=O)N2c3ccccc3C(C)(c3ccc(Cl)cc3)CC2(C)C)s1 (configuration not stated)	96.9%
O=C(CN1CCCCCC1)N1c2ccccc2Sc2ccc(C(F)(F)F)cc21	89.3%
Oc1ccc(N=Nc2nccs2)c(O)c1	-21.6% (active)
C=CCN1CC(C)/C(=N\O)CC1C (configuration not stated)	99.6%
CCOC(=O)c1c(C)[nH]c(C2=NNC(=NC(C)COC)SC2)c1C (configuration not stated)	92.4%
COCCNC(=S)Nc1cc(S(=O)(=O)N2CCOCC2)ccc1N1CCCCC1	97.4%
CCN(CC)CCn1cnc2c1c(=O)n(CCOC(=O)c1cc(OC)c(OC)c(OC)c1)c(=O)n2C	155% [activator] (active)
CC(C)Oc1ccc(CC(=O)NNC(=S)Nc2ccc(Br)cc2)cc1	99.3%
COc1ccc(COCCN2CCN(S(=O)(=O)c3ccccc3)CCC2=O)cc1	84%
Cc1cc(C)n(-c2ccc3nncn3n2)n1	97.6%
COC(=O)CCCC1=CC2=C(c3ccccc3)C(=O)C(C)(OC(=O)C3CCCC3)C(=O)C2=CN1c1ccc(OC)cc1 (configuration not stated)	97%
COc1cccc(C(=O)NNC(=O)c2ccccc2Br)c1	103%
COC(=O)CCCC1=CC2=CC(=O)C(C)(OC(=O)c3cccs3)C(=O)C2=CN1c1cccc(C#N)c1 (configuration not stated)	96%
Cc1ccc2[nH]c(=O)c(CN3CCCCC3)c(-c3ccccc3)c2c1	101%
COc1cc(OC)nc(NC(=O)CCl)n1	101%
COc1ccc(C)cc1NC(=O)CSc1ccc(Cl)cc1	105%

Compound	binding response (% of control)
FC(F)Oc1ccccc1C1CC(c2ccc(Br)s2)Nc2ncnn21 (configuration not stated)	187% [activator] (active)
CCC(C)NC(=O)CN(C1CCCCC1)S(C)(=O)=O (configuration not stated)	99.8%
COc1ccc(C2=NOC(COC(=O)c3ccc4ccccc4n3)C2)cc1 (configuration not stated)	99.3%
Cc1[nH]c2ccccc2c1/C=N\NC(=O)Cn1nnc(-c2ccccc2)n1	102%
Fc1ccccc1/C=N/n1c(-c2cccnc2)n[nH]c1=S	102%
CCOC(=O)C1Sc2[nH]c(=O)sc2C(c2ccc(Cl)cc2)C1C(=O)OCC (configuration not stated)	-41.2% (active)
Cc1nc(NNC(=O)c2ccccc2)cc(-c2ccccc2)n1	101%
Cc1cccc(CSc2nc3c(c(=O)n2C)SCC3)c1	98.4%
CC(=O)c1cc(-c2ccccc2)n(CC(=O)NC2CCCCC2)c1C	94.2%
CCOC(=O)NNc1cc(C(F)(F)F)ccn1	169% [activator] (active)
COc1cc(C2/C(=C(\O)c3ccc4c(c3)CC(C)O4)C(=O)C(=O)N2Cc2ccco2)ccc1O (configuration not stated)	18.3% (active)
CCCn1cc(SCC(N)=O)c2ccccc21	82.2%
COc1ccc(/C(O)=C2\C(=O)C(=O)N(Cc3ccco3)C2c2ccc(OC)cc2OC)cc1 (configuration not stated)	99.5%
O=C(Nc1ccn(Cc2ccccc2)n1)c1cccc(F)c1	97.8%
OCCC1CN(Cc2cccc(OC3CCCC3)c2)CCN1Cc1ccsc1 (configuration not stated)	100%
CCc1c(C)nc2cc(-c3cccs3)[nH]n2c1=O	93.5%
Cc1nc(N)[nH]c(=O)c1Oc1cccc(C(F)(F)F)c1	99.6%
CC(OC(=O)c1ccc2ccccc2n1)C(=O)c1ccccc1 (configuration not stated)	103%
CCOCCCNC(=O)C(NC(=O)c1ccc(=O)[nH]c1)c1ccc(Cl)cc1 (configuration not stated)	98.1%
